According to PubChem BioAssay AID1851 (National Center for Advancing Translational Sciences (NCATS), 2009):
In all, about 16,000 compounds went through this assay and about 5,700 (36%) were called active. Not shown: some 24% with an inconclusive outcome. Calls come from the whole dose curve; as a rule, active = well fitted curve in the direction sought with a large enough effect; inconclusive = small, poorly fitted or top-dose-only effect, or effect the other way; inactive = no such curve, though single readings can be large or run the other way. The list shows a part of the results. Square brackets hold non-standard residues; d marks the D form. Peptide text beside a SMILES is read from it.

These compounds were tested against Cytochrome P450 1A2 (Homo sapiens) (UniProt P05177) (assay: Cytochrome panel assay with activity outcomes). Details: recombinant CYP, pro-luciferin dealkylation, luminescence, p450-cyp1a2; series mostly up to 57.1 µM; activity, negative = inhibition: at the top concentration.
Chain of Cytochrome P450 1A2 (Homo sapiens) (P05177 whole entry, looked up): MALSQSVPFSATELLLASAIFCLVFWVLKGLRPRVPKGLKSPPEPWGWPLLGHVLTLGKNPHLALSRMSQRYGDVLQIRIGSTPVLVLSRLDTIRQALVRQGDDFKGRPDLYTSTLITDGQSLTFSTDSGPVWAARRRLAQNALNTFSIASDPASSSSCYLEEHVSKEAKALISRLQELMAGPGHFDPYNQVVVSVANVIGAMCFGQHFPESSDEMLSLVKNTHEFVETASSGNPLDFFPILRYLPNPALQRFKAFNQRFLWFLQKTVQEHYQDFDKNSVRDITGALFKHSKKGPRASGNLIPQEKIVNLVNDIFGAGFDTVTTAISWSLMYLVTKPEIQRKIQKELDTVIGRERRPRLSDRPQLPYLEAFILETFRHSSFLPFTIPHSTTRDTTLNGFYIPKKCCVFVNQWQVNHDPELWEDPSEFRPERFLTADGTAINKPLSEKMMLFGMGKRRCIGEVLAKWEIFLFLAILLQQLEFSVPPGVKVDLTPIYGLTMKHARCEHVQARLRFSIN
% is set by controls: 0 for no effect and ±100 for the full control effect.

Row | SMILES | activity, negative = inhibition | AC50
1 | COc1ccc(N(C)C(=O)c2ccc3nc(-c4ccccc4)c(-c4ccccc4)nc3c2)cc1 | -19.6% (inactive) | –
2 | CSCC[C@H](C=O)NC(=O)[C@H](CC(C)C)NC(=O)[C@H](CC(C)C)NC(C)=O (Ac-Leu-Leu-[dM]-aldehyde) | -11.3% (inactive) | –
3 | CCOC(=O)c1ccc2nc(C)c(CCC(C)=O)c(Cl)c2c1 | – | 8910 nM (active)
4 | CC/C=C\CC[C@H](O)C1=CCCCC1=O | -2.33% [at 11.4 µM] (inactive) | –
5 | CC1CCN(C(NC(=O)c2ccco2)C(=O)c2ccccc2)CC1 (centres undefined) | – | 14100 nM (active)
6 | O=C(NCc1ccccc1)c1ccc2c(c1)C(=O)N(CC1CCCO1)C2=O (centres undefined) | -10.7% (inactive) | –
7 | CC1=C(C#N)C(NC(=O)C2CCCCC2)(C(F)(F)F)C(=O)N1 (centres undefined) | -19.3% (inactive) | –
8 | COCCNc1nc(-c2ccccc2CN(C)C)nc2ccccc12 | – | 10000 nM (active)
9 | Cc1cc(C)n2nc(SCN3C(=O)c4ccccc4C3=O)nc2n1 | 18.7% [at 11.4 µM] (inactive) | –
10 | CCc1ccc(OCC(=O)NNC(=O)CSc2ncnc3sc(C)c(C)c23)cc1 | -21.4% (inactive) | –
11 | CCCCCCCCC(=O)N/N=C/c1cccc(Br)c1 | – | 891 nM (active)
12 | Cc1nn(-c2ccc(Cl)cc2)c2sc(C(=O)c3c(N)n(C)c(=O)n(C)c3=O)cc12 | -17.7% (inactive) | –
13 | COc1ccccc1-c1ccc2ncnc(NCCN3CCOCC3)c2c1 | – | 15800 nM (active)
14 | COc1ccccc1-c1nc(NCc2cccnc2)c2ccccc2n1 | – | 794 nM (active)
15 | N#Cc1cccc(NC(=O)N2CC[C@@]3(CCCNC3)C2)c1 | -17.6% (inactive) | –
16 | CN(Cc1ccco1)C(=O)C1CCC(=O)N1Cc1ccc(F)cc1 (centres undefined) | 17.4% (inactive) | –
17 | CCOC(=O)CNc1c(-c2ccccc2)nc2ccc(Cl)cn12 | – | 1580 nM (active)
18 | COc1ccc(C(=O)Nc2ccc(F)cc2F)cc1OC | – | 14100 nM (active)
19 | NC(=O)/C(=N\O)c1ccccc1 | 2.26% (inactive) | –
20 | Oc1cc(CN2COc3ccccc32)c(O)cc1CNC1CCCCC1 | -14.2% [at 11.4 µM] (inactive) | –
21 | OC(CNCc1ccc(F)cc1)(c1ccc(F)cc1)c1ccc(F)cc1 | 4.03% (inactive) | –
22 | CCCCC(=O)NCCc1c(Cc2ccccc2)[nH]c2ccccc12 | – | 3160 nM (active)

Row | SMILES | activity, negative = inhibition | AC50
23 | CS(=O)(=O)N1CCC[C@@]2(CCN(c3ncccn3)C2)C1 | -2.13% (inactive) | –
24 | C[N+]1(CC(=O)OCCCc2ccccc2)CCOCC1 | 9.57% (inactive) | –
25 | CO[C@@H]1COC(=O)CC=C[C@@H](C)[C@@H]2C=C[C@H](O)[C@@H](COC(=O)[C@H](C)NC(=O)CC=C[C@H]1C)O2 | -7.89% [at 11.4 µM] (inactive) | –
26 | S=C(S)N1CCCC1 | – | 12600 nM (active)
27 | Cc1cccc(CNc2nc(-c3cccc(NS(C)(=O)=O)c3)nc3ccccc23)c1 | – | 15800 nM (active)
28 | CC1CC(C)CN(C(=O)CSc2nnc(CSc3ncccn3)n2C)C1 (centres undefined) | -0.204% (inactive) | –
29 | CC(Oc1ccc(O)cc1)(P(=O)(O)O)P(=O)(O)O | 8.37% (inactive) | –
30 | COc1cc([C@H](O)CO)ccc1O | -7.89% (inactive) | –
31 | COc1ccccc1CNCc1cccs1 | – | 251 nM (active)
32 | CCCCNC(=O)NC1C(NC(=O)NCCCC)N(C)C(=O)N1C (centres undefined) | 5.97% (inactive) | –
33 | Cn1cccc1C(=O)N1CCC[C@@]2(CCN(c3ccccc3)C2)C1 | – | 12600 nM (active)
34 | Cc1cc(C)c2c(-n3cccc3)nn(CC#N)c2n1 | – | 2510 nM (active)
35 | C[C@]1(c2ccccc2)O[C@@H]2C[C@@H]3[C@@H]4CCC5=CC(=O)C=C[C@@]5(C)[C@]4(F)[C@H](O)C[C@]3(C)[C@@]2(C(=O)CO)O1 | -16.4% [at 2.29 µM] (inactive) | –
36 | COc1ccc(NC(=O)c2ccc3c(=O)n(Cc4ccco4)c(=S)[nH]c3c2)c(OC)c1 | – | 794 nM (active)
37 | COc1ccc(-c2cc(C3CCN(c4ccc(C(C)=O)cc4[N+](=O)[O-])CC3)[nH]n2)cc1 | – | 7080 nM (active)
38 | Cc1ccc(-c2nnc(-c3ccccc3S(=O)(=O)Cc3ccc(Cl)cc3)o2)cc1 | -27.6% (inactive) | –
39 | Cn1c(=O)c(-c2ccc(Cl)cc2)nc2cncnc21 | – | 25.1 nM (active)
40 | COc1ccc(O[C@H]2C=C[C@@H](c3ccccc3)O[C@@H]2CO/N=C(\C)CCN2CCCc3nc(C)c(C)cc32)cc1 | -4.49% [at 11.4 µM] (inactive) | –
41 | CCC(=O)Nc1cccc(C(=O)/C=C/c2ccccc2)c1 | – | 1000 nM (active)
42 | CNc1nc(-c2ccccc2CN(C)C)nc2ccccc12 | – | 3160 nM (active)
43 | O=c1c(-c2cc(F)cc(F)c2)nc2cnc(N3CCNCC3)nc2n1C1CC1 | – | 3160 nM (active)
44 | O=C1CN(c2nc(-c3ccccc3)c3cc(Br)ccc3n2)c2ccccc2N1 | – | 2510 nM (active)

Row | SMILES | activity, negative = inhibition | AC50
45 | Cc1ccc(/C(O)=C2/C(=O)C(=O)N(CCCn3ccnc3)C2c2ccccn2)cc1 (centres undefined) | -21% (inactive) | –
46 | COc1cc(OC)c(C#N)c(S(=O)(=O)Cc2ccccc2)c1 | – | 15800 nM (active)
47 | COc1ncc2nc(-c3ccc(F)cc3)c(=O)n(CCc3ccccc3)c2n1 | – | 398 nM (active)
48 | CS(=O)(=O)Nc1cccc(-c2ccc3ncnc(Nc4ccccc4)c3c2)c1 | – | 1000 nM (active)
49 | COc1ccc(COC2OC[C@]3(C)[C@H]4C5=C(CN3C(=O)OC(C)(C)C)[C@H](C)C(CO)C(CO)C5CC[C@@H]24)cc1 (some centres undefined) | -11.3% (inactive) | –
50 | O=C1[C@@H]2[C@H]3[C@H](O)[C@H](O)C/C(=N/OC[C@@H](O)COCc4ccco4)[C@H]3CC[C@H]2C(=O)N1c1ccc(F)cc1F | 0.735% [at 11.4 µM] (inactive) | –
51 | Cc1nc2c(OCc3ccccc3)cccn2c1CC#N | – | 398 nM (active)
52 | CN(C)c1nc(NCc2ccccc2)nc(N/N=C/c2ccc(Cl)cc2Cl)n1 | -11.9% (inactive) | –
53 | CCOC(=O)C(=Cc1ccc(-c2ccsc2C(=O)OC)o1)C(=O)OCC | – | 14100 nM (active)
54 | O=C(OCCNC(=O)c1ccc2ccccc2n1)c1ccc(F)cc1 | – | 1120 nM (active)
55 | CS(=O)(=O)Nc1cccc(-c2nc(Nc3ccc(F)cc3)c3ccccc3n2)c1 | – | 794 nM (active)
56 | CN1CC[C@@]2(CCCN(C(=O)c3cccc(F)c3)C2)C1 | 5.25% (inactive) | –
57 | CCOc1ccc(C2=[N+]([O-])C(C)(C)N(O)C2(C)C)cc1 | 4.46% (inactive) | –
58 | CCOc1ccccc1NC(=O)C1=C(C)NC(=O)NC1c1cccc(OC)c1OC (centres undefined) | -19.4% (inactive) | –
59 | Cc1cccc(C(=O)O/N=C(\N)c2cccc([N+](=O)[O-])c2)c1 | – | 2510 nM (active)
60 | O=S(=O)(O)c1ccc(N=Nc2ccccc2)cc1 | -5.18% [at 11.4 µM] (inactive) | –
61 | c1ccc(C2CCC(N3CCC(N4CCCCC4)CC3)CC2)cc1 (centres undefined) | -5.53% (inactive) | –
62 | CCN(CC)[C@@H](C)CN1c2ccccc2Sc2ccccc21 | – | 501 nM (active)
63 | CCC(=O)Nc1cccc(NC(=O)c2cccc([N+](=O)[O-])c2)c1 | – | 7080 nM (active)
64 | c1cc2c(cc1C1CCCCC1)c1c3n2CCN[C@H]3CCC1 | – | 15800 nM (active)
